From article PMC7862700, “An all-to-all approach to the identification of sequence-specific readers for epigenetic DNA modifications on cytosine”

Assays:
Experiment in all cases: DAPPL (digital affinity profiling via proximity ligation, sequencing); 10 mM Tris-HCl pH 7.5, 50 mM NaCl, 1 mM DTT, 4% glycerol, room temperature, 30 min; GST-TFs on glutathione beads, 16-mer random dsDNA library, 0.1% formaldehyde crosslink after washing; high values mean tight binding
FLI1 = biological target: T1, FLI1 (Homo sapiens, UniProt Q01543 1-452); details: protein: recombinant; tags: N-terminal GST; dsDNA, one strand shown
T1 sequence: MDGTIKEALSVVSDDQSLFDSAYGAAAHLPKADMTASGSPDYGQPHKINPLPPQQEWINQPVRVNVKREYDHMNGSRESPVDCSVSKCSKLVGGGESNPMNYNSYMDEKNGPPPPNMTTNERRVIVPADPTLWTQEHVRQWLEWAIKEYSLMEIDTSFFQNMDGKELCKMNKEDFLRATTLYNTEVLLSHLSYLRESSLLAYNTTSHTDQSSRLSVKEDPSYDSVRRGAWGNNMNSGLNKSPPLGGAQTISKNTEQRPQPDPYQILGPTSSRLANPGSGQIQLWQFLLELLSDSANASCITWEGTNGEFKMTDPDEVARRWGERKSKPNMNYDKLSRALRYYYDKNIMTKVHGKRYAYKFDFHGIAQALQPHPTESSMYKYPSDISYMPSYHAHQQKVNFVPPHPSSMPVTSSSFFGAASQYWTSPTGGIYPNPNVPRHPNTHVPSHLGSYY
Summary of the method: (§1)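 After expression in yeast as GST fusions, human transcription factors were bound to glutathione beads, DNA-barcoded and mixed with a tag-only sample. The pools were incubated with 200 nmole of a 16-mer random double-stranded DNA library in Tris/NaCl/DTT/glycerol buffer (30 min, room temperature), washed and crosslinked with 0.1% formaldehyde. Proximity ligation with BsaI/T4 ligase ran for 1 h at 37 °C, before PCR amplification and sequencing on an Illumina NextSeq500. Binding signal is a hexamer's read frequency for a factor divided by its frequency for the tag-only sample.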

ELK1 = biological target: T2, ELK1 (Homo sapiens, UniProt P19419 1-428); details: protein: recombinant; tags: N-terminal GST; dsDNA, one strand shown
T2 sequence: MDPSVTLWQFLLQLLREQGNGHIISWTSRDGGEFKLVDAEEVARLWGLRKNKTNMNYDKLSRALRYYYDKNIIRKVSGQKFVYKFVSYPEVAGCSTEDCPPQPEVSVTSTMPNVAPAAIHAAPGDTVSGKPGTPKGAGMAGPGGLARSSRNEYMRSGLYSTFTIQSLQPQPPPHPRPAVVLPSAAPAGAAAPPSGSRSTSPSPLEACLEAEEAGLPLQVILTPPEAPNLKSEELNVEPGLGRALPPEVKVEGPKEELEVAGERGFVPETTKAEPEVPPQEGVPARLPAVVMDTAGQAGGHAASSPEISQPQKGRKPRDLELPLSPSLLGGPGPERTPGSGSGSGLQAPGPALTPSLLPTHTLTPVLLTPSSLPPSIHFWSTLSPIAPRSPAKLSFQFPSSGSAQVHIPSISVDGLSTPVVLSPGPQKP
Summary of the method: as §1

GABPA = biological target: T3, GABPA (Homo sapiens, UniProt Q06546 1-454); details: protein: recombinant; tags: N-terminal GST; dsDNA, one strand shown
T3 sequence: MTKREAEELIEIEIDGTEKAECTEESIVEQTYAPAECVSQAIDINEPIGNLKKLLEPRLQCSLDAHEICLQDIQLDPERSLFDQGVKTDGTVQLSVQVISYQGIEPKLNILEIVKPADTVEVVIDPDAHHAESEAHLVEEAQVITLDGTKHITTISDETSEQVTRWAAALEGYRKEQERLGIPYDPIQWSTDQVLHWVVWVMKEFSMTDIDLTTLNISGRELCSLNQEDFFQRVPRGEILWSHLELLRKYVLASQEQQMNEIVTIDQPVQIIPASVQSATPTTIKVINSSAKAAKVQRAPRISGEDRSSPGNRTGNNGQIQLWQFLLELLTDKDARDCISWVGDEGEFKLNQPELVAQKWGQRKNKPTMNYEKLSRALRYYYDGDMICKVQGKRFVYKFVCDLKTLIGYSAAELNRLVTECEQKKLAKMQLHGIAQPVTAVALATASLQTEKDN
Summary of the method: as §1

ERG = biological target: T4, ERG (Homo sapiens, UniProt P11308 1-479); details: protein: recombinant; tags: N-terminal GST; dsDNA, one strand shown
T4 sequence: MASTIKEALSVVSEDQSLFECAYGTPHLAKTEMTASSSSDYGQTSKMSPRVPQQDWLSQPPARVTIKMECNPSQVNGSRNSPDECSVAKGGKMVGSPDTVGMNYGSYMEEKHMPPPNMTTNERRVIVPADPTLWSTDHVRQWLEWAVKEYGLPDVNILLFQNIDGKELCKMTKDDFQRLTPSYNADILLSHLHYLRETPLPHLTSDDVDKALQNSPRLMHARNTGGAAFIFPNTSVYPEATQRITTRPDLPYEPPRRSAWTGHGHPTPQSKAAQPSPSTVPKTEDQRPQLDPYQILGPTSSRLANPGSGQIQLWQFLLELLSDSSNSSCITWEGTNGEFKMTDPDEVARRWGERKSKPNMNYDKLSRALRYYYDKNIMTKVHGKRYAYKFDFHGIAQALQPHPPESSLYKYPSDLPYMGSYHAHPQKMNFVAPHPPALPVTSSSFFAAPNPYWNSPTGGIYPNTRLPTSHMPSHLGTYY
Summary of the method: as §1

ELF1 = ELF1 (Homo sapiens, UniProt P32519 1-619); details: protein: recombinant; tags: N-terminal GST; dsDNA, one strand shown
Chain of ELF1 (P32519 whole entry): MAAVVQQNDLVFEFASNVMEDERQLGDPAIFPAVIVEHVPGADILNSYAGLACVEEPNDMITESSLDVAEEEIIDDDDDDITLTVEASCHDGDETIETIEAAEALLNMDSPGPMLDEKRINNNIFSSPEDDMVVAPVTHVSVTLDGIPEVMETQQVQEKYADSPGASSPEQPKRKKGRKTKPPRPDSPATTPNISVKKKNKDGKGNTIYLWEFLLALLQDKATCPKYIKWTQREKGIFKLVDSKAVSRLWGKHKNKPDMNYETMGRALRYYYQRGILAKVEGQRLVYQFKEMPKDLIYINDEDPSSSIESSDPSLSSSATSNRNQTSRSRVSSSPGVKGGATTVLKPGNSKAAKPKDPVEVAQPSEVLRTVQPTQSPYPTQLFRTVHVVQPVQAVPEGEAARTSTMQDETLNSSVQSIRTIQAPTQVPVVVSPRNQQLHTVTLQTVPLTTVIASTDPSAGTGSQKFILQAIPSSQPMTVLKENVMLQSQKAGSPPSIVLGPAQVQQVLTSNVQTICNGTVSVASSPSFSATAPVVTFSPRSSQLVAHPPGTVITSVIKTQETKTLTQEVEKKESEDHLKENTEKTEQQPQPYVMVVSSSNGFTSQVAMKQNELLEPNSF
Summary of the method: as §1

EHF = biological target: T5, EHF (Homo sapiens, UniProt Q9NZC4 1-300); details: protein: recombinant; tags: N-terminal GST; dsDNA, one strand shown
T5 sequence: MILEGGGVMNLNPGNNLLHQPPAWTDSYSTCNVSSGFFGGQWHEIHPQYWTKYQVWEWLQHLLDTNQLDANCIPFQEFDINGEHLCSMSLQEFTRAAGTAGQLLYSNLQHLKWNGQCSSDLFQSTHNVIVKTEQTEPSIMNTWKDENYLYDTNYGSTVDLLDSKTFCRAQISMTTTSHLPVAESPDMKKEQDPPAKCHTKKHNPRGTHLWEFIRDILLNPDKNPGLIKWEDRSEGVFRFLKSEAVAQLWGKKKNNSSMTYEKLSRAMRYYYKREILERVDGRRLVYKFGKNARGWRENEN
Summary of the method: as §1

SPI1 = SPI1 (Homo sapiens, UniProt P17947 1-270); details: protein: recombinant; tags: N-terminal GST; dsDNA, one strand shown
Summary of the method: as §1

SPIB = SPIB (Homo sapiens, UniProt Q01892 1-262); details: protein: recombinant; tags: N-terminal GST; dsDNA, one strand shown
Chain of SPIB (Q01892 whole entry): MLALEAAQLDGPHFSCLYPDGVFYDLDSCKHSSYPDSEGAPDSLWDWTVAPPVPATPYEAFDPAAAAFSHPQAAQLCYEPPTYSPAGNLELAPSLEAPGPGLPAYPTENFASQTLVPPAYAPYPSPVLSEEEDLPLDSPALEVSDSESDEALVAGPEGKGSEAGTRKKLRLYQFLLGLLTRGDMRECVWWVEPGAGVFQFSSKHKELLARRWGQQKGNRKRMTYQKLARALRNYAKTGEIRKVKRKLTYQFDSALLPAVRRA
Summary of the method: as §1

ELK3 = biological target: T6, ELK3 (Homo sapiens, UniProt P41970 1-407); details: protein: recombinant; tags: N-terminal GST; dsDNA, one strand shown
T6 sequence: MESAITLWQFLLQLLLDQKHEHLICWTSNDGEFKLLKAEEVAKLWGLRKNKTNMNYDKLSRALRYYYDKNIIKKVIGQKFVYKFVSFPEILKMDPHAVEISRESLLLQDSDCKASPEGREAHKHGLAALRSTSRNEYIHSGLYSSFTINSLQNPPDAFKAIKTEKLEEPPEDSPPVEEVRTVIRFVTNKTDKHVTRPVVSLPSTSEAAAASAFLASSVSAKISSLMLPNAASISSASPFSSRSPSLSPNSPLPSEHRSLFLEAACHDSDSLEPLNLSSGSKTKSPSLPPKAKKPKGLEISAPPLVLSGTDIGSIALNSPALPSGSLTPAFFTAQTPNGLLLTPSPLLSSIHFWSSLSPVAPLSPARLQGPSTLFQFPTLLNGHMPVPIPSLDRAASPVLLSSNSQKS
Summary of the method: as §1

FEV = biological target: T7, FEV (Homo sapiens, UniProt Q99581 1-238); details: protein: recombinant; tags: N-terminal GST; dsDNA, one strand shown
T7 sequence: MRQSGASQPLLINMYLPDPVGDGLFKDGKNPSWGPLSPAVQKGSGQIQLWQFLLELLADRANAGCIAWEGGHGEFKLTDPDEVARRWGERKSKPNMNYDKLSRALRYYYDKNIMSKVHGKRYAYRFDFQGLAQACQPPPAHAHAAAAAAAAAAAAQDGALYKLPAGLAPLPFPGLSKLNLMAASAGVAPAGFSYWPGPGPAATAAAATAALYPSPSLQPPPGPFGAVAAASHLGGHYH
Summary of the method: as §1

ETV5 = ETV5 (Homo sapiens, UniProt P41161 1-510); details: protein: recombinant; tags: N-terminal GST; dsDNA, one strand shown
Chain of ETV5 (P41161 whole entry): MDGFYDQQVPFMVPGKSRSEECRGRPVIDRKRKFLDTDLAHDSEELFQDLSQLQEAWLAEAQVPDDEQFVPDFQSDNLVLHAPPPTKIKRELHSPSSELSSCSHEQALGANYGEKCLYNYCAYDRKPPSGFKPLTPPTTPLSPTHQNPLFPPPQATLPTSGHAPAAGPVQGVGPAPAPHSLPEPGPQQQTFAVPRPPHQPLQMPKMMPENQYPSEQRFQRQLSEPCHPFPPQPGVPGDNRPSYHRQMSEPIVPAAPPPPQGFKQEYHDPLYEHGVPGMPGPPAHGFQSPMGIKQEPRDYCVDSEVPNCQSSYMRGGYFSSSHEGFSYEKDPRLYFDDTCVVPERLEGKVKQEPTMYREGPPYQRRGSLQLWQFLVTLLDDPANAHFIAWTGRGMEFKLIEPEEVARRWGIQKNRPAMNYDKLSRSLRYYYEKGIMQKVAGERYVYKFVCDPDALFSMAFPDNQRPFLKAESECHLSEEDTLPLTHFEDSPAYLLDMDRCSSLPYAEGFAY
Summary of the method: as §1

HSF1 = HSF1 (Homo sapiens, UniProt Q00613 1-529); details: protein: recombinant; tags: N-terminal GST; chain copies: 3; dsDNA, one strand shown
Chain of HSF1 (Q00613 whole entry): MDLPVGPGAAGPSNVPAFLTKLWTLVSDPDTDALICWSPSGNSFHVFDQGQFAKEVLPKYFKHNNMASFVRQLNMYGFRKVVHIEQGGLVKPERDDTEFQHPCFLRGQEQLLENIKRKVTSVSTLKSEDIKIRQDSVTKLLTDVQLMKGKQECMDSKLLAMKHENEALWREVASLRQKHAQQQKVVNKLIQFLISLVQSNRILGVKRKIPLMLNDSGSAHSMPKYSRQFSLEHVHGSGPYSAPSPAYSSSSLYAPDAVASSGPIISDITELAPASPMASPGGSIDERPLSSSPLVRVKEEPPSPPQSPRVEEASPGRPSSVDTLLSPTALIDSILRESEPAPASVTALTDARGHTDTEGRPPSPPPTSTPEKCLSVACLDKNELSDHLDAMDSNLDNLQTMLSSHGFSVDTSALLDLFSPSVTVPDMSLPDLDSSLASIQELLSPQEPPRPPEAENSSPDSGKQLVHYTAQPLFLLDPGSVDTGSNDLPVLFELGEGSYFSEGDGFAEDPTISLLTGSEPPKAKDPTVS
Summary of the method: as §1

SPIC = biological target: T8, SPIC (Homo sapiens, UniProt Q8N5J4 1-248); details: protein: recombinant; tags: N-terminal GST; dsDNA, one strand shown
T8 sequence: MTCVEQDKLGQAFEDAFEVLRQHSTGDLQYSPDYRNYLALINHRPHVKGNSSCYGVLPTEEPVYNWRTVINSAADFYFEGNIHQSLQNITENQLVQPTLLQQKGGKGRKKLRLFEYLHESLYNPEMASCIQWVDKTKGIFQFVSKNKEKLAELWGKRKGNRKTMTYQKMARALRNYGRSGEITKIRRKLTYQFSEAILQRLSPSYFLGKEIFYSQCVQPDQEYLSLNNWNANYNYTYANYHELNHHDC
Summary of the method: as §1

ELF4 = ELF4 (Homo sapiens, UniProt Q99607 1-663); details: protein: recombinant; tags: N-terminal GST; dsDNA, one strand shown
Chain of ELF4 (Q99607 whole entry): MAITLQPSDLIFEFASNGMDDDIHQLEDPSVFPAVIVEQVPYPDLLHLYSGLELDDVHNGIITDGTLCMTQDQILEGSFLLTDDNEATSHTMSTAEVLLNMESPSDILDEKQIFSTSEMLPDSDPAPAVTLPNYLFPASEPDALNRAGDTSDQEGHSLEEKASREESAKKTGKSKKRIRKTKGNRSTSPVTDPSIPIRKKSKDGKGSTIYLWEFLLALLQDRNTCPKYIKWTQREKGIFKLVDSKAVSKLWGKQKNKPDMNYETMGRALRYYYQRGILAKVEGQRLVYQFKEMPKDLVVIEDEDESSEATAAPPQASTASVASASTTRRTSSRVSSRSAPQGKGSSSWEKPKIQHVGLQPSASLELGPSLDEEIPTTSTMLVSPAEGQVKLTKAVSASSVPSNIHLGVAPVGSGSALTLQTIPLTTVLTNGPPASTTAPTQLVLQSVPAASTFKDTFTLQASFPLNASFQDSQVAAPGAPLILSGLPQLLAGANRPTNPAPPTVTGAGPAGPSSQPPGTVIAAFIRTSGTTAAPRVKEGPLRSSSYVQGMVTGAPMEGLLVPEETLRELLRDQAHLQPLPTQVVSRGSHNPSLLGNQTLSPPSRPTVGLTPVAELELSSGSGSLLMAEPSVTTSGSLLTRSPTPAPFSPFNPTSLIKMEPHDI
Summary of the method: as §1

ELK4 = biological target: T9, ELK4 (Homo sapiens, UniProt P28324-2 1-405); details: protein: recombinant; tags: N-terminal GST; dsDNA, one strand shown
T9 sequence: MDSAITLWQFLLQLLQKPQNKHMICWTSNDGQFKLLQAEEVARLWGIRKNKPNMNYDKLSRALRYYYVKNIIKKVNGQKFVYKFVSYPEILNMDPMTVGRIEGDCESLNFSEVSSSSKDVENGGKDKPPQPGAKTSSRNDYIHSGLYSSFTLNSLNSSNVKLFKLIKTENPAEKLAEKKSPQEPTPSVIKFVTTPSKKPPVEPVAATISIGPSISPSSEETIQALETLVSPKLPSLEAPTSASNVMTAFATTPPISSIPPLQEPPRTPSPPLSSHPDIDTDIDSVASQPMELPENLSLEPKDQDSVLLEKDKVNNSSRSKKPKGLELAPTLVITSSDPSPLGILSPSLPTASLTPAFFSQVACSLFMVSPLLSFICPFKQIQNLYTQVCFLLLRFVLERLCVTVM
Summary of the method: as §1

ETV2 = biological target: T10, ETV2 (Homo sapiens, UniProt O00321 1-342); details: protein: recombinant; tags: N-terminal GST; dsDNA, one strand shown
T10 sequence: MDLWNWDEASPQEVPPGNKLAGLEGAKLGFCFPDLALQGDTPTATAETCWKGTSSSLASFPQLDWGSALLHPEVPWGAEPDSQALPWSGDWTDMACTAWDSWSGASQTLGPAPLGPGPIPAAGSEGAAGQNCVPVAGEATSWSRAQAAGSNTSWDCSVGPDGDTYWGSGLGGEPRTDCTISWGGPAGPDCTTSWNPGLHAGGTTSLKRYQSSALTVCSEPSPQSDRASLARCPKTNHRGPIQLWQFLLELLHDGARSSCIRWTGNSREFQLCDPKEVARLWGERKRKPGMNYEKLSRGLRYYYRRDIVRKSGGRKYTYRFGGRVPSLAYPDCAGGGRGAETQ
Summary of the method: as §1

ELF3 = biological target: T11, ELF3 (Homo sapiens, UniProt P78545 1-371); details: protein: recombinant; tags: N-terminal GST; dsDNA, one strand shown
T11 sequence: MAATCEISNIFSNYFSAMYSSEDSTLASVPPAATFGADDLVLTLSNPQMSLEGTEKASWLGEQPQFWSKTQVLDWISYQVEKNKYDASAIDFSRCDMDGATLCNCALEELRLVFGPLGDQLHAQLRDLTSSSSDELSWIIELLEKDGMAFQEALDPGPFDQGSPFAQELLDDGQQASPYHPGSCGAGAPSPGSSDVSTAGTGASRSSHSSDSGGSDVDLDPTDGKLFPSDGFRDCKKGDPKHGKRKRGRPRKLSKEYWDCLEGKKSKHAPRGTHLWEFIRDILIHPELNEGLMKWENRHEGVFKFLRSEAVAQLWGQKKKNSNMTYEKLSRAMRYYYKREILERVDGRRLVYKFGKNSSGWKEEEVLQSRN
Summary of the method: as §1

CRX = CRX (Homo sapiens, UniProt O43186 1-299); details: protein: recombinant; tags: N-terminal GST; dsDNA, one strand shown
Chain of CRX (O43186 whole entry): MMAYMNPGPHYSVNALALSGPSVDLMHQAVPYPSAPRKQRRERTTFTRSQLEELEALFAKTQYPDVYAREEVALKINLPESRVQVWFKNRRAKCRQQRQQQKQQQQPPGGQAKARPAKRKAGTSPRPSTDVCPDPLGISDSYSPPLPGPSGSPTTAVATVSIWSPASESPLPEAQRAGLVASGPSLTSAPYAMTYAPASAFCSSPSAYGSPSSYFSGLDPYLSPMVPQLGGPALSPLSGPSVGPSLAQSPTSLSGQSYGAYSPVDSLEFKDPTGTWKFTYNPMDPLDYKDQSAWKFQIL
Summary of the method: as §1

ETV1 = ETV1 (Homo sapiens, UniProt P50549 1-477); details: protein: recombinant; tags: N-terminal GST; dsDNA, one strand shown
Chain of ETV1 (P50549 whole entry): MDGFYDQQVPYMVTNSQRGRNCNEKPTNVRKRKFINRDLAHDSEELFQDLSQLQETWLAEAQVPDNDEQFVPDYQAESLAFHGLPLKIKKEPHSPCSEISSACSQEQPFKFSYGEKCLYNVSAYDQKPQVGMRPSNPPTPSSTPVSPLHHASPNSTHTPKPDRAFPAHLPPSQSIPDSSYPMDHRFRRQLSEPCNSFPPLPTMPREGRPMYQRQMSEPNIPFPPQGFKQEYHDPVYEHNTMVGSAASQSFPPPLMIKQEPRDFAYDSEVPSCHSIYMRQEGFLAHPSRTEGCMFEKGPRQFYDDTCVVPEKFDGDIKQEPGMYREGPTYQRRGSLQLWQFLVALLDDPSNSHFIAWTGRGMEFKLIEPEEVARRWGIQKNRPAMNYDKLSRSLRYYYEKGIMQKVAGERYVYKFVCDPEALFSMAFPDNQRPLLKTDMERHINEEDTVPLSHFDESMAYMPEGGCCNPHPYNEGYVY
Summary of the method: as §1

## CTATCC
FLI1
  binding signal: 1.45 fold enrichment (6-mer frequency, TF over GST control)
ELK1
  binding signal: 1.4 fold enrichment (6-mer frequency, TF over GST control)
GABPA
  binding signal: 1.29 fold enrichment (6-mer frequency, TF over GST control)
ERG
  binding signal: 1.34 fold enrichment (6-mer frequency, TF over GST control)
ELF1
  binding signal: 1.38 fold enrichment (6-mer frequency, TF over GST control)
EHF
  binding signal: 1.29 fold enrichment (6-mer frequency, TF over GST control)
SPI1
  binding signal: 1.28 fold enrichment (6-mer frequency, TF over GST control)
SPIB
  binding signal: 1.4 fold enrichment (6-mer frequency, TF over GST control)
ELK3
  binding signal: 1.48 fold enrichment (6-mer frequency, TF over GST control)
FEV
  binding signal: 1.39 fold enrichment (6-mer frequency, TF over GST control)
ETV5
  binding signal: 1.49 fold enrichment (6-mer frequency, TF over GST control)
HSF1
  binding signal: 1.25 fold enrichment (6-mer frequency, TF over GST control)
SPIC
  binding signal: 1.36 fold enrichment (6-mer frequency, TF over GST control)
ELF4
  binding signal: 1.34 fold enrichment (6-mer frequency, TF over GST control)
ELK4
  binding signal: 1.56 fold enrichment (6-mer frequency, TF over GST control)
ETV2
  binding signal: 1.49 fold enrichment (6-mer frequency, TF over GST control)
ELF3
  binding signal: 1.31 fold enrichment (6-mer frequency, TF over GST control)
CRX
  binding signal: 1.31 fold enrichment (6-mer frequency, TF over GST control)
ETV1
  binding signal: 1.36 fold enrichment (6-mer frequency, TF over GST control)
